High-throughput results deposited in PubChem BioAssay by National Center for Advancing Translational Sciences (NCATS).
SMN2 splice enh: qHTS Assay for Enhancers of SMN2 Splice Variant Expression. HEK293 SMN2-luciferase splicing reporter, luminescence, 30-36 h. Potency, µM (series often up to 46.1 µM), for inactives: at the top dose activity change, positive = activation, hits mostly activators. 210,000 compounds, 2.8% hits. AID 1458, 2008; also: % of control where 0% means no effect; nearly all actives have a fitted effect of over 55% in size
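HEK293 cells carry an SMN2 minigene-luciferase reporter in which exon 7 inclusion puts luciferase in frame. Cells were seeded at 2000 cells/well, attached for 10-12 hours, then exposed to compounds for 30-36 hours at 37C before ONE-Glo luminescence.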
ELG1 genotoxic: qHTS screen for small molecules that induce genotoxicity in human embryonic kidney (HEK293T) cells expressing luciferase-tagged ELG1; HEK293T ELG1-luciferase reporter, luminescence, 16 h; Potency, µM (titrated, usually from 46 µM), for the others: at the top dose activity change, positive = activation, most hits filed as activators; 330,000 compounds, 1.3% hits; AID 504466, 2011; also: % of control where 0% means no effect; nearly all actives have a fitted effect of over 60% in size
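Reporter readout depends on ELG1 protein level, which increases with genetic stress. After 16 hr compound exposure at 37 °C, luciferase activity was quantified using ONE-Glo.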
NPC1 promoter act: qHTS Assay for NPC1 Promoter Activators. AID 485313, 2010. 320,000 compounds, 2.4% hits. Huh7 NPC1 promoter luciferase reporter, 24 h. Potency, µM (highest dose often 9.22 µM), for the others: at the top dose activation, hits mostly activators; also: % of control where 0% means no effect; nearly all actives have a fitted effect of over 60% in size
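Huh7 cells stably carrying NPC1 promoter–luciferase, plated in Opti-MEM with 10% FBS for 2 h, were exposed to compound in DMSO for 24 h at 37 °C; luciferase reagent was added for 10 min and luminescence read.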
FLuc modulator: qHTS profiling assay for firefly luciferase inhibitor/activator using purifed enzyme and Km concentrations of substrates (counterscreen for miR-21 project) | AID 588342, 2011 | Potency, µM (titrated, usually from 57.5 µM), inactives show at the highest dose activity change, negative = inhibition, usual class: inhibitors | purified FLuc, Km substrates, luminescence inhibition | 360,000 compounds, 6.9% hits | Luciferin 4-monooxygenase (Photinus pyralis), P08659;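 also: plate controls were vehicle for no effect and reference inhibitor for full effect; nearly all actives have a fitted effect of over 55% in size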
Target sequence (P08659 whole entry, looked up): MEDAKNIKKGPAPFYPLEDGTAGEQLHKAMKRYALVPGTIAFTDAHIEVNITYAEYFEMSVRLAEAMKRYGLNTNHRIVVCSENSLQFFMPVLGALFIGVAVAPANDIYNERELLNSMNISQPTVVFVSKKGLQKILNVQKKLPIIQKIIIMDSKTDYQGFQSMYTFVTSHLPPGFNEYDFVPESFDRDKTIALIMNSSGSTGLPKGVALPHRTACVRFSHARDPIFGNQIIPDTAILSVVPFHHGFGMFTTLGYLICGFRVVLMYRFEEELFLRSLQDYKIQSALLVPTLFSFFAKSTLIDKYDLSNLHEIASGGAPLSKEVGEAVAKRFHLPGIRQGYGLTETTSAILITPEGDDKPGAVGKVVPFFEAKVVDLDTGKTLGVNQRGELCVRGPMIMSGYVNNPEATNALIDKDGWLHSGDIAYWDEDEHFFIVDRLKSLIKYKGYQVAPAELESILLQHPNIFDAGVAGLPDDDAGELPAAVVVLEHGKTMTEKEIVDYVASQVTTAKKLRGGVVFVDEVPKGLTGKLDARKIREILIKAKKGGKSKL
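Purified P. pyralis luciferase (10nM final) with 10uM D-luciferin and 10uM ATP (Km levels) in 50mM Tris acetate pH 7.5, 10mM Mg acetate, 0.01% Tween-20, 0.05% BSA; qHTS 6-point titration, ~60 µM downward; luminescence read.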
Rab9 promoter act: qHTS Assay for Rab9 Promoter Activators. Potency, µM (top dose mostly 9.22 µM), inactives show top-dose activation, negative = inhibition, actives largely listed as activators. AID 485297, 2010. 320,000 compounds, 2.8% hits. Huh7 Rab9 promoter-luciferase reporter, luminescence, 24 h; also: % of control where 0% means no effect; nearly all actives have a fitted effect of over 60% in size
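Huh7 reporter line, Rab9 promoter upstream of luciferase. Compound exposure 24 h at 37 °C in reduced-serum medium with 10% FBS. Read-out: luminescence.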
Numbers without * were called inactive; ? = inconclusive; . = not tested or not shown; [ ] = dose if it differs, or a comment. Shown are actives, neighbours in structure and some others; about 7.5% of the full set was active somewhere. Calls follow the shape of the dose curve; as a rule, active = well fitted curve in the direction sought with a large enough effect; inconclusive = small, poorly fitted or top-dose-only effect, or another doubt; inactive = no such curve, though single readings can be large; an effect the other way counts as inactive or inconclusive. Potency is read from the fitted curve at half-maximal effect.

SMILES	SMN2 splice enh	ELG1 genotoxic	NPC1 promoter act	FLuc modulator	Rab9 promoter act
c1coc(C2=Nc3cccc4cccc(c34)N2)c1	-37%	-5%	13%	?	20%
Cc1cccc(C)c1N=C1NN=C(c2ccccc2F)CS1	.	-5%	-3%	-26%	-4%
Nc1nonc1-c1nc2ccccc2n1CC(=O)N/N=C/c1ccc(-c2cccc(C(=O)O)c2)o1	14%	5%	0%	27µM*	-3%
Cc1ccc(NC(=O)c2cc(Cl)nc3ccccc23)cc1	4%	-1%	-7%	2%	3%
COc1cc(C(=O)NCC(c2ccco2)N(C)C)cc(OC)c1OC (configuration not stated)	13%	7%	11%	-1%	13%
COc1cccc(/C=C2\SC(=S)N(N3C(=O)CCCC3=O)C2=O)c1	12%	2%	-1%	21µM*	-11%
Cc1nc2ccccc2c(=O)n1/N=C/c1ccccc1Cl	.	?	?	11µM*	?
Cc1cccn2c(=O)c(C(=O)NCCc3ccccc3)cnc12	.	.	.	4.8µM*	.
Oc1c(-c2cc(-c3ccco3)[nH]n2)ccc2ccccc12	14µM*	?	3.2µM*	?	3.2µM*
c1ccc(-c2cc(-c3ccc(N4CCOCC4)cc3)nc3ccccc23)cc1	-7%	9%	1%	15µM*	-1%
CSc1ccccc1NC(=S)NC1CCCCC1	7%	-2%	1%	3%	-4%
COc1cc(OC)c(C(=O)Nc2cccc(C(C)=O)c2)cc1OC	-12%	?	18%	13µM*	?
COc1ccc(CNC(=O)c2cc(-c3ccccc3OC)on2)cc1	-11%	0%	-1%	17µM*	-2%
CCn1c(/C(C#N)=C/c2ccccc2Cl)nc2ccccc21	.	.	.	5.4µM*	.
O=C(NNC(=O)C1CC2CCC1C2)c1sc2ccccc2c1Cl (configuration not stated)	22µM*	19%	?	24µM*	?
Clc1ccc(-n2ncc3c(N4CCCC4)ncnc32)cc1	-75%	0.18µM*	0.5µM*	0.34µM*	0.32µM*
Cc1cc(C(=O)N/N=C/c2cccc([N+](=O)[O-])c2)c(C)o1	-7%	12%	18%	?	27%
CCOc1ccc(-c2c(C)nn3c(C)c(C(=O)NCCc4ccccc4)cnc23)cc1OCC	.	.	.	0%	.
COc1ccc(/C=N\NC(=O)O)cc1	-7%[9.22 µM]	.	.	.	.
Cc1[nH]c2ccccc2c1C(=O)CSC(=S)N(C)C1CCCCC1	-1%	5%	14%	15µM*	-2%
COc1ccc(-n2c(SC3CCOC3=O)nc3ccccc3c2=O)cc1OC (configuration not stated)	0%	4%	-4%	5%	0%
CSc1sc(C(=O)O)c2c1C(=O)CCC2	15%	-5%	6%	2%	-1%
COc1ccc(-c2csc(Nc3ccc(S(N)(=O)=O)cc3)n2)cc1OC	.	-14%	-12%	-17%	-2%
Cc1ccc(-c2nc(NCc3ccco3)c3ccccc3n2)cc1	15%	-1%	0%	?	-6%
O=C(N/N=C/c1ccc[nH]1)c1ccc([N+](=O)[O-])cc1	-10%[1.84 µM]	2%	-2%	15µM*	-8%
SMILES	SMN2 splice enh	ELG1 genotoxic	NPC1 promoter act	FLuc modulator	Rab9 promoter act
CCOC(=O)Cc1csc(SCn2nnc3ccccc3c2=O)n1	5%	2%	3%	-3%	0%
COC(=O)c1ccc(SCC(=O)N2CCC(C)CC2)c([N+](=O)[O-])c1	-9%	3%	-3%	-10%	-3%
CCC1CCc2c(sc(NC(=O)c3ccoc3C)c2C(N)=O)C1 (configuration not stated)	?	?	-3%	6.7µM*	21%
Cc1ccc(/C=N/NC(=O)C(C)NC(=O)c2ccccc2)cc1 (configuration not stated)	-14%	-13%	1%	-14%	3%
COc1ccc(-c2cc(-c3ccc(F)cc3)nc(N3CCN(C)CC3)n2)cc1	-7%	-2%	-1%	-3%	1%
O=C1CN(c2nc(-c3cccnc3)nc3sc4c(c23)CCCC4)CCN1	?	-2%	0%	?	-3%
Cn1nc(-c2ccc(N3CCOCC3)c(NS(=O)(=O)c3ccccc3)c2)c2ccccc2c1=O	?	13µM*	-8%	9%	-3%
CC(C)OC(=O)c1ccc(COC(=O)c2cnccn2)cc1	-8%	2%	1%	7.6µM*	0%
O=C(/C=C/c1ccccc1Cl)N(c1ccccn1)C1CCCCC1	-16%	-3%	-2%	1%	-3%
Cc1cccc(NC(=O)c2cnc3scc(C)n3c2=O)c1	13µM*	16%	3.2µM*	8.5µM*	3.2µM*
COc1ccc(NC(=O)c2cccs2)cc1	18µM*	?	?	15µM*	?
CCN(C(=O)Cc1ccccc1OC)c1nnc(-c2ccncc2)s1	-29%	-2%	-1%	-18%	2%
CC(C)(C)c1ccc(C(=O)Nc2cccc3c(=O)[nH][nH]c(=O)c23)cc1	-56%	?	21%	0.85µM*	?
Cc1cc(-c2ccc(Cl)cc2)n2nc(C)cc2n1	.	-1%	-4%	-1%	3%
O=C(N/N=C/c1ccccc1F)c1cccc(NC(=O)c2ccccc2Cl)c1	.	7%	19%	13µM*	17%
COc1ccc(-c2nc3c(-c4ccccc4)cnn3cc2C)cc1F	.	7%	11%	-16%	21%
O=C(NCc1ccc2c(c1)OCO2)Nc1ccc([N+](=O)[O-])cc1	.	-10%	-7%	3%	-7%
COc1ccc(-c2cc(C(F)(F)F)nc(SCC(=O)NCc3ccco3)n2)cc1OC	2%	6%	4%	-7%	0%
O=C1C2CC=CCC2C(=O)N1Cc1nnc(-c2ccc(Cl)cc2)o1 (configuration not stated)	24%	?	12%	19µM*	?
NCC1OC(O[C@@H]2[C@H](O)[C@@H](OC3C(O)C(N)CC(N)C3OC3OC(CO)C(O)C(O)C3N)O[C@@H]2CO)C(N)C(O)C1O (some centres not stated)	-1%	.	.	.	.
COc1ccc(-c2cc(C(=O)Nc3cc(Cl)ccc3O)no2)cc1	.	16µM*	3.5µM*	?	?
O=C(Nc1ccc(N2CCN(C(=O)c3ccccc3)CC2)cc1)c1ccc2c(c1)OCCO2	.	-18%	-7%	?	-1%
Cc1ccc2cc3c(N)c(C(=O)N4CCOCC4)sc3nc2c1	.	1.2µM*	0.32µM*	2.4µM*	4µM*
COc1ccc2cc(C(=O)N(C)CC(=O)Nc3ccccc3Br)ccc2c1	.	1%	11%	21µM*	26%
Fc1ccc2[nH]c3c(NCc4ccccc4)ncnc3c2c1	.	-5%	-22%	-21%	-1%[1.84 µM]
